Key:
Settings in all cases: concentration: 1 μM, replicates: in singlicate; n = 1
ERK8 = test system: T1, ERK8
T1 construct: gene MAPK15

ERN1 = test system: ERN1
FAK = test system: T2, FAK
T2 construct: gene PTK2

FER = test system: FER
FES = test system: FES
FGFR1 = test system: FGFR1
FGFR2 = test system: FGFR2
FGFR3 = test system: FGFR3
FGFR4 = test system: FGFR4
FGR = test system: FGR
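Also: KINOMEscan kinase panel screen.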

Structure (SMILES)	%Inh (ERK8)	%Inh (ERN1)	%Inh (FAK)	%Inh (FER)	%Inh (FES)	%Inh (FGFR1)	%Inh (FGFR2)	%Inh (FGFR3)	%Inh (FGFR4)	%Inh (FGR)
Cc1ccccc1Cn1ccn2c(=O)cc(N3CCOCC3)nc12 [GSK2269905]	0%	0%	0%	18%	9%	0%	2%	0%	19%	31%
CNC(=O)c1ccc(C)c(-n2c(C)cc(OCc3ccc(F)cc3F)c(Br)c2=O)c1	13%	0%	0%	18%	0%	0%	0%	0%	0%	0%
COc1ccc(Nc2nccc(NCCNC(=O)Nc3cc(C)ccc3C)n2)cc1 [GSK1379899]	43%	0%	0%	17%	4%	11%	15%	0%	0%	14%
Fc1ccc(-c2nn3cccc(F)c3c2-c2ccncc2)cc1 [GW475620]	15%	0%	1%	17%	0%	23%	25%	6%	0%	15%
COc1ccc(Nc2nccc(N3CCC(NC(=O)c4cc5ccccc5s4)C3)n2)cc1 (centres unmarked) [GSK1379738]	0%	0%	0%	0%	0%	0%	0%	2%	4%	15%
Cl.Cl.Cl.N#Cc1ccc(CCNc2nccc(-c3cccc(CN4CCNCC4)c3)n2)cc1 [GSK2137462]	28%	25%	56%	4%	6%	0%	10%	17%	22%	23%
COc1ccc(Nc2nccc(N3CCC(NC(=O)C(C)c4ccc(Cl)cc4)CC3)n2)cc1 (centres unmarked) [GSK1379812]	0%	0%	0%	46%	19%	0%	0%	30%	4%	5%
CC(C)c1cc(-c2ccc3c(N)n[nH]c3c2)nc(N)n1 [GSK2250882]	0%	4%	0%	14%	19%	0%	18%	9%	8%	34%
Cc1ccc(NC(=O)Nc2ccc(Cl)cc2)cc1-c1ccc(C(=O)Nc2ccncc2)cc1 [GSK1398472]	0%	0%	0%	15%	0%	0%	39%	13%	14%	18%
COc1ccc(-c2coc3ccc(-c4nnc(C)o4)cc23)cc1	0%	0%	0%	0%	22%	0%	4%	4%	0%	36%
CC(=O)c1cccc(NC(=O)NC2CCN(c3ccnc(Nc4ccc(F)cc4)n3)C2)c1 (centres unmarked) [GSK1379710]	0%	19%	0%	3%	0%	0%	0%	6%	11%	0%
Cc1ccccc1-c1cc(-c2c[nH]nc2-c2ccccn2)ccn1 [GW680061]	0%	0%	0%	2%	0%	0%	0%	0%	0%	15%
CNc1nc(-c2ccc3c(N)n[nH]c3c2)cc(N2C[C@@H](C(=O)NC3CCCCC3)OC[C@H]2C)n1 [GSK2375584]	0%	0%	0%	34%	0%	13%	27%	27%	7%	17%
NS(=O)(=O)c1cccc(N/C=C2\C(=O)Nc3ccc(S(=O)(=O)Cc4c(Cl)cccc4Cl)cc32)c1 [GSK398099]	0%	7%	0%	7%	1%	0%	0%	7%	9%	31%
FC(F)(F)c1ccccc1-c1cc(-c2c[nH]nc2-c2ccccn2)ccn1 [GW679396]	0%	10%	0%	15%	0%	4%	0%	0%	0%	12%
O=C(Nc1n[nH]c2nc(-c3ccco3)c(Br)cc12)C1CCN(Cc2ccccc2)C1.O=C(O)[C@H](O)[C@@H](O)C(=O)O (centres unmarked) [SB-742034]	2%	19%	4%	0%	0%	23%	0%	0%	10%	6%
Nc1ncnc2occ(-c3ccc4c(c3)CCN4C(=O)Cc3cc(F)ccc3F)c12 [GSK2645446]	0%	0%	0%	8%	0%	0%	0%	17%	1%	16%

Reference: article PMC5540273 (PLoS ONE, 2017)
